Results filed as inconclusive are left out. Active and inactive are the calls of the source. Unless noted, calls come from the whole dose curve; as a rule, active = well fitted curve in the direction sought with a large enough effect in the repeat runs; inconclusive = weak or mixed curves; inactive = no such curve, though single readings can be large; an effect the other way counts as inactive or inconclusive.
Columns and labels:
[1] = qHTS assay to identify small molecule agonists of the RXR signaling pathway - cell viability counter screen (AID 1159529);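 note: HEK 293T cells carrying an RXR-alpha UAS beta-lactamase reporter; nearly all actives have a fitted effect of over 50% in size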
In short: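 Same-well viability check after the LiveBLAzer FRET read: CellTiter-Glo added, luminescence measured after 30 min at room temperature. Reporter HEK 293T cells had been treated with compounds for 16 hr following a 5 hr preincubation.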

[2] = qHTS assay to identify small molecule antagonists of the retinoid acid receptor (RAR) signaling pathway - cell viability counter screen (AID 1159551); note: nearly all actives have a fitted effect of over 35% in size
In short: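 Cells (C3RL4) are plated, incubated overnight, dosed with compound in DMSO, then given retinol at 1 uM final. After 6 h at 37 C, CellTiter-Glo is added and luminescence read following 30 min at room temperature.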

[3] = qHTS assay to identify small molecule antagonists of the retinoic acid receptor (RAR) signaling pathway (AID 1159552; note: nearly all actives have a fitted effect of over 50% in size)
In short: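 Readout: luciferase luminescence, 30 min post-reagent at RT. Setup: C3RL4 RARE reporter cells, compounds plus retinol 1 uM final, 6 hr incubation at 37 C and 5% CO2.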

[4] = qHTS assay to identify small molecule agonists of the retinoic acid receptor (RAR) signaling pathway (AID 1159553)
In short: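 Seed C3RL4 reporter cells at 1,000 per well and incubate overnight at 37 C. Add compounds in DMSO, incubate 6 hr. Add luciferase reagent, wait 30 min at room temperature, read luminescence.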

[5] = qHTS assay to identify small molecule antagonists of the estrogen related receptor (ERR) signaling pathway from Tox21 library - cell viability counter screen (AID 1224834); note: nearly all actives have a fitted effect of over 30% in size
In short: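 ERR cells, 2,000/well; 6 h settle at 37 C/5% CO2; pin-tool compound transfer in DMSO; 17.5 h at 37 C; CellTiter-Fluor, 30 min; fluorescence intensity.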

[6] = biological target: Luciferin 4-monooxygenase (Photinus pyralis) (UniProt P08659); assay: qHTS assay to identify small molecule inhibitors of firefly luciferase (AID 1224835); note: nearly all actives have a fitted effect of over 25% in size
Chain of Luciferin 4-monooxygenase (Photinus pyralis) (P08659 whole entry, looked up): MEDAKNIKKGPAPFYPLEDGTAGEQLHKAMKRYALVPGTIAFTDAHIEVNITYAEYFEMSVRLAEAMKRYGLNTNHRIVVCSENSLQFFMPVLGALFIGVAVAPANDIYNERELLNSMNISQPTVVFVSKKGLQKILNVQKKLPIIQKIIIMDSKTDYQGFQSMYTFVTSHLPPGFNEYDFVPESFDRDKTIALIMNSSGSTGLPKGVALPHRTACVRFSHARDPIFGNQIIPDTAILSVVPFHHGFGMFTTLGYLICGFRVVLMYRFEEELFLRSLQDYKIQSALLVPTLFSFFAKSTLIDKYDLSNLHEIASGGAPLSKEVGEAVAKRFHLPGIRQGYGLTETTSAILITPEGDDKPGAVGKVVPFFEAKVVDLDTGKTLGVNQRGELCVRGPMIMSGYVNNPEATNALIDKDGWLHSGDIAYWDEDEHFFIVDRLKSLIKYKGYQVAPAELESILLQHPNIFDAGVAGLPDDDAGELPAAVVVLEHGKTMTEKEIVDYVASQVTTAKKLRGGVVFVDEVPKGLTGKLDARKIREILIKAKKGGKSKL
In short: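 Inhibition of purified Photinus luciferase is measured by luminescence. Substrate levels (D-luciferin, ATP) sit at their KM values. Each compound is tested in a concentration series.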

[7] = qHTS assay to identify small molecule agonists of the constitutive androstane receptor (CAR) signaling pathway - cell viability counter screen (AID 1224836); note: nearly all actives have a fitted effect of over 45% in size
In short: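 Compound titrations (15 concentrations) went onto HepG2-CYP2B6-hCAR cells 4 h after seeding, alongside PK11195 at a final 0.75 uM; a 23 h, 37 C/5% CO2 incubation preceded CellTiter-Fluor viability measurement.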

[8] = qHTS assay to identify small molecule antagonists of the constitutive androstane receptor (CAR) signaling pathway - cell viability counter screen (AID 1224837); note: nearly all actives have a fitted effect of over 45% in size
In short: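 Viability was measured with CellTiter-Fluor in a HepG2 line carrying stably transfected hCAR and a CYP2B6-2.2kb construct. Cells were exposed for 23 hr at 37 C to 15 compound concentrations with 50 nM CITCO as agonist.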

[9] = biological target: Nuclear receptor subfamily 1 group I member 3 (Homo sapiens) (UniProt Q14994); assay: qHTS assay to identify small molecule antagonists of the constitutive androstane receptor (CAR) signaling pathway (AID 1224838);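 note: HepG2 cells stably expressing hCAR with CYP2B6 luciferase reporter stimulated by CITCO; nearly all actives have a fitted effect of over 40% in size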
Chain of Nuclear receptor subfamily 1 group I member 3 (Homo sapiens) (Q14994 whole entry, looked up): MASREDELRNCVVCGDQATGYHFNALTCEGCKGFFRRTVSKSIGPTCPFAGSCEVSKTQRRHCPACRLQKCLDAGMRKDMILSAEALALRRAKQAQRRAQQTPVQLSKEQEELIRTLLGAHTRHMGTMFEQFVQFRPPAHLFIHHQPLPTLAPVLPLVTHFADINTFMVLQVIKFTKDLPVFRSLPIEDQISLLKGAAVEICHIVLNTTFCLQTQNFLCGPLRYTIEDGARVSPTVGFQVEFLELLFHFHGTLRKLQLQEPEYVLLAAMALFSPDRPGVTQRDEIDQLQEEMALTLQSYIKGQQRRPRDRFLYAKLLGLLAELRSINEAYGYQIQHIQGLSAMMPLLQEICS
In short: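 Antagonist mode used CITCO at a final 50 nM to activate CAR in human hepatoma HepG2 cells carrying stable hCAR and a 2.2 kb CYP2B6 promoter-luciferase construct. Compounds were tested at 15 concentrations over 24 h, with luminescence as the end point.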

[10] = biological target: Nuclear receptor subfamily 1 group I member 3 (Homo sapiens) (UniProt Q14994); assay: qHTS assay to identify small molecule agonists of the constitutive androstane receptor (CAR) signaling pathway (AID 1224839); note: nearly all actives have a fitted effect of over 15% in size
In short: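 In this screen, CAR-driven CYP2B6 promoter activity is measured by luminescence in HepG2-CYP2B6-hCAR cells after 24 h with test compounds and 0.75 uM PK11195 (final concentration).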

[11] = qHTS assay to identify small molecule antagonists of the estrogen related receptor signaling pathway with the pleiotropic PPARgamma coactivator (PGC) from Tox21 10K library - cell viability counter screen (AID 1224840; active = well fitted cell-killing curve with a large enough effect in the repeat runs, not every such curve was filed as active; note: nearly all actives have a fitted effect of over 40% in size)
In short: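 Multiplexed viability counter screen in the PGC/ERR cell line: cells treated with DMSO-dissolved compounds for 17.5 hours at 37 C, then viability measured as CellTiter-Fluor fluorescence.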

[12] = biological target: Thyrotropin receptor (Homo sapiens) (UniProt P16473); assay: qHTS assay to identify small molecule agonists of the thyroid stimulating hormone receptor (TSHR) signaling pathway (AID 1224843; calls by dose curve; note: nearly all actives have a fitted effect of over 45% in size)
Chain of Thyrotropin receptor (Homo sapiens) (P16473 whole entry, looked up): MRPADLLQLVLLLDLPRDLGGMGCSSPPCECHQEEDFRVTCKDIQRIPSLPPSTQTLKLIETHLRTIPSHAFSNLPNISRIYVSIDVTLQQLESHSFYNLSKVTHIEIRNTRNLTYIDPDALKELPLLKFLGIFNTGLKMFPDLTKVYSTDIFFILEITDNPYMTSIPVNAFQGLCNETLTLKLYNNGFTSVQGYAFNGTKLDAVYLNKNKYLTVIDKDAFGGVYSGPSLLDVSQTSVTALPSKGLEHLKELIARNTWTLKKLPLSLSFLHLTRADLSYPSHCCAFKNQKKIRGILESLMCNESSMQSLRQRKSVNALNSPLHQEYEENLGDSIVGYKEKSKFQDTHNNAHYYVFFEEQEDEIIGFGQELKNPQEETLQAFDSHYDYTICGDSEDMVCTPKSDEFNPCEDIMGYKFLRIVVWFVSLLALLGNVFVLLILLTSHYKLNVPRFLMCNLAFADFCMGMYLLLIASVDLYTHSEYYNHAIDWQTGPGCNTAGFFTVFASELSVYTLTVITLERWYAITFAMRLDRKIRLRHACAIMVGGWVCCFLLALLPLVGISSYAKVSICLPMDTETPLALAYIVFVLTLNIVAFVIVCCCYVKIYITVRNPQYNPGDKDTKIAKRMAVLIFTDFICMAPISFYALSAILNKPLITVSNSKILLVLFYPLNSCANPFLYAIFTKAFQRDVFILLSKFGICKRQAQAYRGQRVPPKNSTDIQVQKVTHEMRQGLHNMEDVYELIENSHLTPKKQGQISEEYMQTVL
In short: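 Agonist activity read as cAMP rise via d2/cryptate HTRF competition, 1 h room-temperature detection, in HEK293 cells expressing TSHR. Fifteen-point titrations, each run in triplicate, with a 30 min room-temperature incubation beforehand.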

[13] = qHTS assay to identify small molecule agonists of the hypoxia (HIF-1) signaling pathway - cell viability counter screen (AID 1224844; calls by dose curve; note: nearly all actives have a fitted effect of over 50% in size)
In short: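 Cytotoxicity was measured in parallel with the HRE-driven beta-lactamase readout: after 17 hrs of compound exposure at 37C, HRE-bla ME-180 cells received CellTiter-Glo and luminescence was recorded 30 min later.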

[14] = qHTS assay to identify small molecule agonists of H2AX (AID 1224845; active = well fitted activation curve with a large enough effect in the signal ratio in the repeat runs, not every such curve was filed as active; the % refers to the signal ratio)
In short: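 Phospho-H2AX Ser139 measured by HTRF (ex 320 nm; em 665 and 620 nm) after 24 hr antibody incubation. Compounds, 15 concentrations, 0.76% DMSO, were applied to CHO-K1 cells for 3hr at 37C before lysis.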

[15] = qHTS assay to identify small molecule agonists of H2AX - cell viability counter screen (AID 1224847; calls by dose curve; note: top concentration of the series differs between compounds; nearly all actives have a fitted effect of over 30% in size)
In short: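 Read-out: CellTiter-Glo luminescence, 30 min RT. Cells: wild-type CHO-K1, 1000/well, 10% FBS, plated overnight at 37C. Treatment: 15 concentrations, 3 hr, 37C, 0.76% DMSO.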

[16] = qHTS assay to identify small molecule antagonists of the estrogen related receptor (ERR) signaling pathway from Tox21 library (AID 1224848); note: nearly all actives have a fitted effect of over 50% in size
In short: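 Luciferase luminescence (ONE-Glo, 30 min room temperature) was the read-out. Cells of the NTP-supplied ERR line, 2,000 per well, were given 6 h at 37 C before compound addition in DMSO and 18 h exposure at 37 C.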

[17] = qHTS assay to identify small molecule agonists of the estrogen related receptor (ERR) signaling pathway from Tox21 library (AID 1224849; calls by dose curve; note: nearly all actives have a fitted effect of over 15% in size); conditions: ERR reporter cell line, ONE-Glo luciferase, 18 h; at 92.4 µM (top of the series) unless noted
In short: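 Cells carrying the ERR reporter were plated and allowed to settle for 6 h, exposed to library compounds for 18 h at 37 C, then lysed with ONE-Glo and luminescence measured.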

[18] = qHTS assay to identify small molecule agonists of the hypoxia (HIF-1) signaling pathway (AID 1224846; active = well fitted activation curve with a large enough effect in the signal ratio in the repeat runs, not every such curve was filed as active; the % refers to the signal ratio)
In short: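 Compounds from the Tox21 10K library, dissolved in DMSO, are tested for induction of a hypoxia response element–controlled beta-lactamase reporter in ME-180 cells. Exposure lasts 17 hrs at 37C after a 5 hr settling period, followed by CCF4-AM FRET substrate.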

[19] = qHTS assay to identify small molecule antagonists of the estrogen related receptor signaling pathway with the pleiotropic PPARgamma coactivator (PGC) from Tox21 10K library (AID 1224841; call rule not given here)
In short: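 Steps: plate 2,000 PGC/ERR cells per well; incubate 6 h at 37 C with 5% CO2; transfer compounds from DMSO stocks by pin tool; incubate 18 h at 37 C; add One-Glo; measure luminescence 30 min later.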
% is set by controls: 0 for no effect and ±100 for the full control effect.

C=CCCCCCCCCCCCCCC
inactive: activity change, negative = cytotoxicity [1] -3.45% [at 15.8 µM] | activity change, negative = cytotoxicity [2] 0.725% [at 19 µM] | activity, negative = inhibition [3] -7.34% [at 19 µM] | Potency [4] | viability change, negative = cytotoxic [5] 3.18% [at 19 µM] | activity change, negative = inhibition [6] 0.285% [at 23.6 µM] | viability change, negative = cytotoxic [7] 7.15% [at 19 µM] | activity change, negative = cytotoxicity [8] -0.461% [at 19 µM] | activity, negative = inhibition [9] 6.03% [at 19 µM] | activation [10] -0.195% [at 19 µM] | viability change, negative = cytotoxic [11] 2.94% [at 19 µM] | activation [12] 2.45% [at 19 µM] | activity change, negative = cytotoxicity [13] -3.81% [at 15.8 µM] | activation (H2AX phosphorylation) [14] -0.234% [at 31.6 µM] | activity change, negative = cytotoxicity [15] 0.186% [at 31.6 µM] | activity, negative = inhibition [16] 3.1% [at 19 µM] | activity change, positive = activation [17] 1.6% [at 19 µM]

CCCCCCCCS(=O)(=O)O
inactive: Potency [1] | outcome [2] | outcome [3] | Potency [4] | outcome [5] | Potency [6] | outcome [7] | outcome [8] | outcome [9] | Potency [10] | outcome [11] | Potency [12] | outcome [13] | outcome [14] | outcome [15]

C[C@@H]1CCC[C@H](C)N1CCCC(O)(c1ccccc1)c1ccccn1 (stereo partly drawn)
inactive: Potency [1] | outcome [2] | outcome [3] | Potency [4] | outcome [5] | Potency [6] | outcome [7] | outcome [8] | outcome [9] | Potency [10] | outcome [11] | Potency [12] | outcome [13] | outcome [14] | outcome [18]

CC(O)CCCCn1c(=O)c2c(ncn2C)n(C)c1=O (stereo not drawn)
inactive: Potency [1] | outcome [2] | outcome [3] | Potency [4] | outcome [5] | Potency [6] | outcome [7] | outcome [8] | outcome [9] | Potency [10] | outcome [11] | Potency [12] | outcome [13] | outcome [14] | outcome [18] | outcome [15]

Clc1cc(Cl)c(Cl)c(Cl)c1Cl
inactive: Potency [1] | outcome [2] | outcome [3] | Potency [4] | outcome [5] | Potency [6] | outcome [7] | outcome [8] | outcome [9] | Potency [10] | outcome [11] | Potency [12] | outcome [13] | outcome [14] | outcome [18] | outcome [15]

CC(C)(C)NCC(O)COc1cccc2c1CCC(=O)N2 (stereo not drawn)
inactive: Potency [1] | outcome [2] | outcome [3] | Potency [4] | outcome [5] | Potency [6] | outcome [7] | outcome [8] | outcome [9] | Potency [10] | outcome [11] | Potency [12] | outcome [13] | outcome [14] | outcome [15]

CC(C)CC(O)Cc1ccccc1 (stereo not drawn)
inactive: Potency [1] | outcome [2] | outcome [3] | Potency [4] | outcome [5] | Potency [6] | outcome [7] | outcome [8] | outcome [9] | Potency [10] | outcome [11] | Potency [12] | outcome [13] | outcome [14] | outcome [18] | outcome [15]

O=Cc1ccc(C(=O)O)cc1
inactive: Potency [1] | outcome [2] | outcome [3] | Potency [4] | outcome [5] | Potency [6] | outcome [7] | outcome [8] | outcome [9] | Potency [10] | outcome [11] | Potency [12] | outcome [13] | outcome [14] | outcome [18] | outcome [15]

C[n+]1ccccc1/C=N/O
inactive: Potency [1] | outcome [2] | outcome [3] | Potency [4] | outcome [5] | Potency [6] | outcome [7] | outcome [8] | outcome [9] | Potency [10] | outcome [11] | Potency [19] | Potency [12] | outcome [13] | outcome [15] | outcome [16] | activity change, positive = activation [17] 0.0992% [at 42.5 µM]

COC(=O)c1ccc(NC(C)=O)cc1OC
inactive: Potency [1] | outcome [2] | outcome [3] | Potency [4] | outcome [5] | Potency [6] | outcome [7] | outcome [8] | outcome [9] | Potency [10] | outcome [11] | Potency [12] | outcome [13] | outcome [14] | outcome [18] | outcome [15]

CC(=O)Oc1ccc(C(C)=O)cc1
inactive: Potency [1] | outcome [2] | outcome [3] | Potency [4] | outcome [5] | Potency [6] | outcome [7] | outcome [8] | outcome [9] | Potency [10] | outcome [11] | Potency [12] | outcome [13] | outcome [14] | outcome [18]

CN1CCN(C(=O)C2CCCCC2)CC1
inactive: Potency [1] | outcome [2] | outcome [3] | Potency [4] | outcome [5] | Potency [6] | outcome [7] | outcome [8] | outcome [9] | Potency [10] | outcome [11] | Potency [12] | outcome [13] | outcome [14] | outcome [18] | outcome [15]

CC(C)(C)OC(=O)c1ccccc1C(=O)O
inactive: Potency [1] | outcome [2] | outcome [3] | Potency [4] | outcome [5] | Potency [6] | outcome [7] | outcome [8] | outcome [9] | Potency [10] | outcome [11] | Potency [12] | outcome [13] | outcome [14] | outcome [18]

CCOCCOCCOC(C)=O
inactive: Potency [1] | outcome [2] | outcome [3] | Potency [4] | outcome [5] | Potency [6] | outcome [7] | outcome [8] | outcome [9] | Potency [10] | outcome [11] | Potency [12] | outcome [13] | outcome [14] | outcome [18] | outcome [15]

O=C(O)Cc1c(Cl)ccc(Cl)c1Cl
inactive: Potency [1] | outcome [2] | outcome [3] | Potency [4] | outcome [5] | Potency [6] | outcome [7] | outcome [8] | outcome [9] | Potency [10] | outcome [11] | Potency [19] | Potency [12] | outcome [13] | outcome [18] | outcome [15] | outcome [16] | activity change, positive = activation [17] 6.33%

CCOC(=O)CC(C(C)=O)C(C)=O
inactive: Potency [1] | outcome [2] | outcome [3] | Potency [4] | outcome [5] | Potency [6] | outcome [7] | outcome [8] | outcome [9] | Potency [10] | outcome [11] | Potency [12] | outcome [13] | outcome [14]
